From ChEMBL document CHEMBL3988442, “University of Dundee, Small-Polar-MMV Screening Library” (2021) come the findings set out here.

Common to all, as to parameters: scale not given: direction of the effect not stated beside the values
Test [1] deals with Protein translocase subunit SecA (Escherichia coli (strain K12)) (UniProt P10408). The experiment in a line: Assay to Identify E. coli SecA ATPase Inhibitors. Conditions: 30 µM. The class given is functional.
In test [2] the target is T1, Ubiquitin-activating enzyme e1, putative (Leishmania donovani (strain BPK282A1)) (UniProt E9BSI1).
T1 sequence (whole entry): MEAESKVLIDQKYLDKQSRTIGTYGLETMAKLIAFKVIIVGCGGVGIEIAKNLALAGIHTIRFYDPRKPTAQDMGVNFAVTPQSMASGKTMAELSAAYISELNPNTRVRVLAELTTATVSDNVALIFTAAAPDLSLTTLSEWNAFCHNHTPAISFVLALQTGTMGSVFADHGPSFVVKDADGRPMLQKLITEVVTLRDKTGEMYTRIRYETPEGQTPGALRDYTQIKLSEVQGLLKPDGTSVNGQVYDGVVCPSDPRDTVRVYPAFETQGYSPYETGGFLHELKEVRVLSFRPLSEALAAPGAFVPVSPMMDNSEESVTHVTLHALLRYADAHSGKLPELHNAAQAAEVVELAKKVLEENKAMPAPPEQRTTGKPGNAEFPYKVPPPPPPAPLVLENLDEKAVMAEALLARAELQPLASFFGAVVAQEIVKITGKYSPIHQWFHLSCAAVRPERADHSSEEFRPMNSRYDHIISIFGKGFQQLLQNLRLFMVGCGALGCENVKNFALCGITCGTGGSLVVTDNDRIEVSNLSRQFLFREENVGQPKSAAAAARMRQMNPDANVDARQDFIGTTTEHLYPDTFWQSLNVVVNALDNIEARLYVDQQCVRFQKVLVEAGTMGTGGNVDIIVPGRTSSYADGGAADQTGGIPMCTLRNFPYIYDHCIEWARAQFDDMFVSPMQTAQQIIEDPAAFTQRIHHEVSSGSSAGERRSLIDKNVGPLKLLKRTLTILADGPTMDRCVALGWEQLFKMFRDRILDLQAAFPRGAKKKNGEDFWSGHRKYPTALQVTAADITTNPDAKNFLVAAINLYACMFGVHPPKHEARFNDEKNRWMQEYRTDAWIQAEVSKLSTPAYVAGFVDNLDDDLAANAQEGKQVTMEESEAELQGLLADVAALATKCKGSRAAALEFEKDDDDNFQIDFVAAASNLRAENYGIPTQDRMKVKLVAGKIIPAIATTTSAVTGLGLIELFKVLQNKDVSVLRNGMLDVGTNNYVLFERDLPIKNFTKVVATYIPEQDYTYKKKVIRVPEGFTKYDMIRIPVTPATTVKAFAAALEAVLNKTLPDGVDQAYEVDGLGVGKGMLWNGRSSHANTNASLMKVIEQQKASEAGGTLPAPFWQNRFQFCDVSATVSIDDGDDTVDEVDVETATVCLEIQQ
The experiment in a line: Leishmania donovani Ubiquitin Activating Enzyme (LdE1). Conditions: 30 µM. It is filed as functional.

Test [3] deals with AMP-activated protein kinase, AMPK (Homo sapiens) (UniProt P54646+O43741+P54619+Q9UGJ0+Q9Y478+Q13131+Q9UGI9). The experiment in a line: AMP-dependent Kinase enzyme assay. An in vitro enzyme assay that detects ADP turnover that is directly proportional to AMPK activity. This uses naive AMPK that is activated during the assay with MK-8722. The class given is functional. Particulars: 30 µM.

For test [4], the target named is Sialic acid-binding Ig-like lectin 9 (Homo sapiens) (UniProt Q9Y336). The experiment in a line: Hs-Siglec9 ALPHAscreen SOP 20170721. Conditions: 10 µM. (In general: Alpha assays give light when donor and acceptor beads are brought close together.)
For test [5], the system named is Trypanosoma cruzi. The experiment in a line: Trypanosoma cruzi phosphomannomutase and mannose-1-phosphate guanylyltransferase assay. It is filed as functional. Particulars: 10 µM.
The target of test [6] is T2, Arginase-2, mitochondrial (Homo sapiens) (UniProt P78540).
T2 sequence (whole entry): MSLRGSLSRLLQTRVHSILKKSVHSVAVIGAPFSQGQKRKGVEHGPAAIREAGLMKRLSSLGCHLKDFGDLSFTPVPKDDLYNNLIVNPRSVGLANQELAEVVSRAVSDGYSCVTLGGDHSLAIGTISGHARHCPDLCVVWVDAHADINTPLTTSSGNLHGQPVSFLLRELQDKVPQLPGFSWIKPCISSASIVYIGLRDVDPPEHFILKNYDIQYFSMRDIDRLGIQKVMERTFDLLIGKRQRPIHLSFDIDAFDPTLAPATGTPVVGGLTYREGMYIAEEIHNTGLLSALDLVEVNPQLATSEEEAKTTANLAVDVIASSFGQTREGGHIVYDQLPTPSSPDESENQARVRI
The experiment in a line: in vitro enzyme assay to detect the production of urea directly proportional to the activity of Arginase II. Further: in the data most compounds retested in dose-response had high values. It is filed as functional. Particulars: 33.3 µM.

The target in test [7] is T3, Proteasome subunit beta (Trypanosoma cruzi) (UniProt O96673).
T3 sequence (whole entry): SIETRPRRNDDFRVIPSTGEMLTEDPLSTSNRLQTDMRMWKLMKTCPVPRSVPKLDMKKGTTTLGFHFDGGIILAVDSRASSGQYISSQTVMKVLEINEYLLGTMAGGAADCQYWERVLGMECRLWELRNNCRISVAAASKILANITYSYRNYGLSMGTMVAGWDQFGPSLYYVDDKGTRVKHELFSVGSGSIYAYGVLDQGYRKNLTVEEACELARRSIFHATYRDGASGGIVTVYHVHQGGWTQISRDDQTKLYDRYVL
The experiment in a line: Trypanosoma cruzi proteasome chymotrypsin-like activity (TcProtChymo) assay. Further: in the data most compounds retested in dose-response had high values. The class given is functional. Particulars: 9.37 µM.

The species named for test [8] is Homo sapiens. The experiment in a line: To identify inhibition of the IFN signalling (Jak-Stat) pathway via expression of an eGFP reporter gene under the control of an IFN-stimulated response element (ISRE) containing MxA promoter. It is filed as functional. Particulars: 30 µM. (In general: A reporter such as luciferase makes a cellular process visible.)
The target in test [9] is T4, Tyrosyl-tRNA synthetase, putative (Trypanosoma cruzi (strain CL Brener)) (UniProt Q4DSP6).
T4 sequence (whole entry): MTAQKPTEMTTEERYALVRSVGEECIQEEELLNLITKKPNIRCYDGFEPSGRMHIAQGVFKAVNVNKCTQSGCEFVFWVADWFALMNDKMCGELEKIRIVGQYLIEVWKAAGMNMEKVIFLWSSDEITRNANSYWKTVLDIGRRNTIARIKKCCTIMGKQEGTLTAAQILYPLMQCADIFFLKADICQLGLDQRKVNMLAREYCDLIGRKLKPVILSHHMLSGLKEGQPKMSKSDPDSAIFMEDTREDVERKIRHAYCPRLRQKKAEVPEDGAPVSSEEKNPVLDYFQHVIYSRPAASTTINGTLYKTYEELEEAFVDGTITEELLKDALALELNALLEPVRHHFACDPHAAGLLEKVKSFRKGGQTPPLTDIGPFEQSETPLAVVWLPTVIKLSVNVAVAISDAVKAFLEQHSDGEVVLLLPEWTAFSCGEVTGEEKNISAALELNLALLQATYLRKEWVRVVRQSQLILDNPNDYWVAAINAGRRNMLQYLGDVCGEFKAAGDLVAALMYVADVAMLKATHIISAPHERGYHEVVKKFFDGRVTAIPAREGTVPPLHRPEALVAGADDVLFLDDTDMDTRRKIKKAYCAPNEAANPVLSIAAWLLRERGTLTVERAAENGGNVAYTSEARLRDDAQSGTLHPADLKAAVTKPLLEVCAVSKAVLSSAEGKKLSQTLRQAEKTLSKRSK
The experiment in a line: Trypanosoma cruzi tyrosyl tRNA synthetase (TcYRS) _High Tyrosine SOP. Further: in the data most compounds retested in dose-response had high values. The class given is functional. Conditions: 30 µM.

Test [10] concerns the target T4, Tyrosyl-tRNA synthetase, putative (Trypanosoma cruzi (strain CL Brener)). The experiment in a line: Trypanosoma cruzi tyrosyl tRNA synthetase (TcYRS) SOP. It is filed as functional. Conditions: 30 µM.
In test [11] the target is Chromo domain-containing protein 1 (Saccharomyces cerevisiae (strain ATCC 204508 / S288c) (Baker's yeast)) (UniProt P32657). The experiment in a line: ScCHD-1 Enzyme Inhibition Assay. Further: in the data most compounds retested in dose-response had high values. The class given is functional. Conditions: 30 µM.

Structures are written as SMILES. For some of these results: Entries with a potency or affinity are not part of this list.

Chain of Sialic acid-binding Ig-like lectin 9 (Homo sapiens) (Q9Y336 whole entry): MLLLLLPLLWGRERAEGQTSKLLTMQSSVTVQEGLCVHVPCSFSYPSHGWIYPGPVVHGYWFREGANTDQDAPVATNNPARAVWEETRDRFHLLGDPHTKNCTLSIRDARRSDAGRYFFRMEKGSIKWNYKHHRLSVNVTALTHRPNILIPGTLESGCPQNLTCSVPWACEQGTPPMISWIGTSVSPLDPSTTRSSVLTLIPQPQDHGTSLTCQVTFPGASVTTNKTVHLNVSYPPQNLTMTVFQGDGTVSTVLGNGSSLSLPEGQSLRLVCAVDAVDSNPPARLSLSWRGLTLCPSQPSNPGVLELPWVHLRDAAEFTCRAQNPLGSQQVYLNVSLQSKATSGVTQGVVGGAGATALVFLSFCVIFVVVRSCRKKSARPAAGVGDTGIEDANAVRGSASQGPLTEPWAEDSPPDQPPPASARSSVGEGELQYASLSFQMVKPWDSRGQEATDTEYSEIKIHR
Chain of Chromo domain-containing protein 1 (Saccharomyces cerevisiae (strain ATCC 204508 / S288c) (Baker's yeast)) (P32657 whole entry, the tested form may be a part): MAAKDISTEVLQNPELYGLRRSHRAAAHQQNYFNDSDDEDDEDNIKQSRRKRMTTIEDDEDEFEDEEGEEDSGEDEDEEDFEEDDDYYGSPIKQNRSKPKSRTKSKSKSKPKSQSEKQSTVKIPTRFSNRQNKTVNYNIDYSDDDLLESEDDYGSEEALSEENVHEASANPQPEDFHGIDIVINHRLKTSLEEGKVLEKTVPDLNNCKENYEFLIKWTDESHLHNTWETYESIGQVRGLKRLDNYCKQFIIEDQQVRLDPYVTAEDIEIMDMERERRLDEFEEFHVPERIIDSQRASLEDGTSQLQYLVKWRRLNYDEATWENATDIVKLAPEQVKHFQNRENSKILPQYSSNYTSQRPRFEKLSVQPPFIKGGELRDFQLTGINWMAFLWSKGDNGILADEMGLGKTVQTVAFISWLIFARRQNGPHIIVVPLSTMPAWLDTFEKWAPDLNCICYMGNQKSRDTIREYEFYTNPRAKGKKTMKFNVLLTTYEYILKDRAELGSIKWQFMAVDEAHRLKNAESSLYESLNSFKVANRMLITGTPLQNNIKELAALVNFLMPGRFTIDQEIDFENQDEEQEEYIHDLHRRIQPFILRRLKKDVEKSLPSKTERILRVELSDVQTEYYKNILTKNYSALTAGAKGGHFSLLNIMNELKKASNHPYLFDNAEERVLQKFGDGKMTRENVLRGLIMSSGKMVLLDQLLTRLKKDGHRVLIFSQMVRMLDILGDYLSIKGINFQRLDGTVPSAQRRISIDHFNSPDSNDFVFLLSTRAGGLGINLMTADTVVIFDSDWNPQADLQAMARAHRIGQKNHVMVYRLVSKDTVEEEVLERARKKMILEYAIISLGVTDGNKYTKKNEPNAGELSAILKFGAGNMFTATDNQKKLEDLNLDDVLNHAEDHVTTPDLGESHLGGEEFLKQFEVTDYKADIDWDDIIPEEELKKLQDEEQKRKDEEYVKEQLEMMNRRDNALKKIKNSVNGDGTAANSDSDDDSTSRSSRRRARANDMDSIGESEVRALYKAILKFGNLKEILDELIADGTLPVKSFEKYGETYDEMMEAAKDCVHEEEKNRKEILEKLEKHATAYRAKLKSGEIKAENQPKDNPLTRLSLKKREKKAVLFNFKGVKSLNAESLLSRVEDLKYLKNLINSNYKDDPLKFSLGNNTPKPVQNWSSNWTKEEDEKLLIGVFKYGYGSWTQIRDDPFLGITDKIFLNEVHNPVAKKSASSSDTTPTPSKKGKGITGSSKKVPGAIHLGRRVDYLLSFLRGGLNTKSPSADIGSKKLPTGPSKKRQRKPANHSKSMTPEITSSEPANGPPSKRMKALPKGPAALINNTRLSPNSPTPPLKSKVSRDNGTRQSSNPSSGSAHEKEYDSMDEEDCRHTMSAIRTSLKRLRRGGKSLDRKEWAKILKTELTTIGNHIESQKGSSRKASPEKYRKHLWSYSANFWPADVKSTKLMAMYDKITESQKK
Chain of Protein translocase subunit SecA (Escherichia coli (strain K12)) (P10408 whole entry): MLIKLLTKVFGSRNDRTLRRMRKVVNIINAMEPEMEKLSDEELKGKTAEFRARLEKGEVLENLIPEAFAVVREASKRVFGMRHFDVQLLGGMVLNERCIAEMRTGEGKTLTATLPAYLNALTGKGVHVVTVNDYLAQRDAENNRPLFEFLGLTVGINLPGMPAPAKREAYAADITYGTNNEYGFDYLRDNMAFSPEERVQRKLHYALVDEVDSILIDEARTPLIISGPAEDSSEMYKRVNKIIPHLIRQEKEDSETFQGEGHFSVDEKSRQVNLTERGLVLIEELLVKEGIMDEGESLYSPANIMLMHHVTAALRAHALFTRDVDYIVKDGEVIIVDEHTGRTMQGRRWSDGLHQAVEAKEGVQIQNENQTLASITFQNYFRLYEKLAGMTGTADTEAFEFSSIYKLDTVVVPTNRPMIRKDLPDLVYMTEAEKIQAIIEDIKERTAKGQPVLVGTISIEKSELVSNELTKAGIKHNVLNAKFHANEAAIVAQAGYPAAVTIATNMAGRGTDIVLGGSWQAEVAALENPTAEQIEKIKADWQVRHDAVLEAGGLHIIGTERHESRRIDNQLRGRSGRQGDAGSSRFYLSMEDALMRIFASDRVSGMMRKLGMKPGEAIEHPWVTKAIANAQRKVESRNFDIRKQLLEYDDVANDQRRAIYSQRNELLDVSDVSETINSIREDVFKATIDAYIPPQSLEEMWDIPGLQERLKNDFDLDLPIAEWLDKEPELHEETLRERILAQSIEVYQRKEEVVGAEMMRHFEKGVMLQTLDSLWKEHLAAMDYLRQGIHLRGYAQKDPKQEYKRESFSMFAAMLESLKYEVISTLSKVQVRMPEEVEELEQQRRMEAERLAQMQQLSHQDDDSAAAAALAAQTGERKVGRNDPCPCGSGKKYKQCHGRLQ

On to `CN(C)c1ncccc1CNC(=O)N1CCCC1c1ccsc1` (stereo unspecified), for which the Percent Effect in [1] is -9.33%; in test [2], 18.2%; in test [3], -4.46%; in [4], 4.94%; in test [5] it was -2.43%; in [6], 0.712%. In addition, the Percent Effect in test [7] is 2.2%; in [8], 1.32%; in test [9], 5.83%; in [10] it was 14.6%; in [11], -6.19%.
Regarding `CCn1nnc2cc(C(=O)N3CCCC3Cn3cc(C)cn3)ccc21` (stereo unspecified), the Percent Effect in test [1] was -1.32%; in test [2] it was -5.06%; in test [3] it was -2.65%; in test [4] it was 3.15%; in test [5], 3.31%; in test [6] it was 2.28%. The Percent Effect in [7] turned out to be 0.737%; in test [8], 9.94%; in test [9] it was 0.493%; in [10], 1.27%; in test [11] it was 0.343%.
For `CC(C)c1nc2c(n1C)CCN(CC(=O)Nc1ccc(Cl)cn1)C2`, the Percent Effect was -1.64% in test [1]; 15.6% in [2]; 1.07% in test [3]; 6.83% in [4]; 0.686% in [5]; -2.32% in test [6]. Also, the Percent Effect was 19.8% in test [7]; 6.83% in test [8]; 4.76% in test [9]; 21.2% in test [10]; -21.7% in test [11].
Turning to `COCc1cn([C@@H]2c3ccccc3C3(CCNCC3)[C@H]2O)nn1`, the Percent Effect was -4.27% in test [1]; 9.72% in [2]; 2.64% in test [3]; 16.1% in test [4]; 6.71% in test [5]; 24.7% in [6]. Also, the Percent Effect in test [7] was 3.16%; in [8], 3.98%; in test [9], 4.21%; in [10], 10.3%; in test [11], -5.28%.
For the compound `c1coc(CN2Cc3nccn3CC(Cn3cncn3)C2)c1` (stereo unspecified), the Percent Effect in [1] is -4.49%; in test [2], -2.74%; in test [3], -1.24%; in test [4], 1.11%; in [5] it was -2.38%; in [6], -4.39%. The Percent Effect was 6.25% in test [7]; -3.99% in test [8]; 1.04% in test [9]; 1.24% in [10]; -1.23% in test [11].
Consider `Fc1ccc(CN2CCCN(Cc3cscn3)CC2)cc1`, for which the Percent Effect in test [1] is -1.59%; in [2], 18.2%; in test [3], -0.0725%; in [4] it was -10.1%; in test [5], -1.27%; in test [6] it was 1.05%. Also, the Percent Effect in test [7] is 9.46%; in test [8] it was 30.6%; in [9] it was 8.57%; in [10], 25.9%; in test [11], -21.9%.
Turning to `CCN(C)c1ccc(C(=O)N(CCOC)Cc2ccccn2)cc1`, the Percent Effect in test [1] was -4.29%; in test [2], 21.3%; in test [3], -3.55%; in test [4], 21.4%; in test [5] it was 7.89%; in [6] it was 38.5%. The Percent Effect in [7] is 15.2%; in test [8] it was 20.7%; in test [9], 6.01%; in test [10] it was 21%; in test [11], -5.22%.
Consider `CC(=O)NCCNC(=O)c1cnc(-c2ccccc2)nc1`, for which the Percent Effect is -2.95% in test [1]; 2.7% in [2]; 0.346% in test [3]; 11.7% in test [4]; -4.59% in [5]; 4.22% in test [6]. Moreover, the Percent Effect is 3.35% in test [7]; 0.496% in test [8]; 6.45% in [9]; 11.1% in [10]; -5.21% in test [11].
As for `Cc1nc(C)n(CC2CCCN(CCNC(=O)OC(C)(C)C)C2)n1` (stereo unspecified), the Percent Effect in test [1] is -0.765%; in test [2] it was 2.6%; in test [3], 5.46%; in test [4] it was 11.6%; in [5], 1.67%; in test [6] it was 5.26%. The Percent Effect in [7] was 5.9%; in [8], 9.69%; in test [9] it was 2.86%; in test [10] it was 0%; in test [11] it was -4.66%.
`CCc1noc(C(C)N2CCN(Cc3noc(C)n3)CC2)n1` (stereo unspecified): the Percent Effect was 1.26% in test [1]; 21.1% in test [2]; -0.566% in test [3]; -7.24% in test [4]; 1.32% in test [5]; -4.21% in test [6]. The Percent Effect is 19.6% in test [7]; 15.5% in test [8]; 6.37% in test [9]; 17.1% in test [10]; -7.65% in test [11].
`Cc1nc[nH]c1CN1C[C@@H]2CC[C@H](C1)N(C(=O)CCc1cnn(C)c1)C2`: the Percent Effect in test [1] was -1.58%; in test [2], 6.94%; in test [3] it was -9.43%; in test [4], 16.8%; in test [5], 4.96%; in [6], 29.1%. Also, the Percent Effect in [7] was 5.09%; in [8] it was -11.8%; in test [9] it was 2.1%; in [10], 7.69%; in [11], -1%.
